Pf growth 96h = inhibits malaria parasite growth, 96 h. P. falciparum luciferase reporter growth, 96 h. Potency, µM (highest dose often 28.7 µM), for inactives: top-dose activity change, negative = inhibition, actives largely listed as inhibitors. 6.9% of 320,000 active. AID 504834; also: potency is read from the fitted curve at half-maximal effect; % is scaled to controls: 0 for no effect and ±100 for the full control effect
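Luminescence readout: decreased luciferase signal marks inhibited growth of reporter-expressing P. falciparum in infected red cells (2% hematocrit, 0.05% parasitemia final), exposed to compound two generations (96 h, 37 C, 5% CO2).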
Shiga inhibitor = Shiga toxin inhibition; 9.2% of 290,000 active; AID 2315; inhibition, % at 38.7 µM; Vero cells, Shiga toxin protein synthesis inhibition reporter; in the data active = inhibition mostly above about 28%, no sharp cut-off; inactive = mostly below about 43%; also: 0% is about no effect
Cycloheximide cs = affects cycloheximide protein synthesis inhibition readout, counter-screen; cell reporter, cycloheximide protein synthesis inhibition counterscreen; max response, %; 12% of 300,000 active; AID 2314; in the data active = max response mostly above about 13%, no sharp cut-off; inactive = mostly below about 14%; also: read at 38.3 µM for the half of the compounds with a filed dose; 0% is about no effect
Pf growth 48h = P. falciparum growth inhibition at 48 hours (one generation); AID 504832; 5.9% of 310,000 active; P. falciparum luciferase growth in erythrocytes, 48 h; Potency, µM (top dose mostly 28.7 µM), inactives show at the top dose activity change, negative = inhibition, usual class: inhibitors; also: potency is read from the fitted curve at half-maximal effect; % is scaled to controls: 0 for no effect and ±100 for the full control effect
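First compound was added to culture medium, then infected red cells at 0.1% parasitemia and 2% hematocrit (final). After incubation at 37 C under 5% CO2, luciferase detection reagent was dispensed and light output recorded.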
NS1 inh = influenza NS1 inhibition | 0.4% of 270,000 active | Potency, µM (top dose mostly 46.1 µM), for the others: top-dose activity, positive = more growth; calls by dose curve; also: potency is read from the fitted curve at half-maximal effect; actives are rising curves; nearly all actives have a fitted effect of over 50% in size
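Read-out: OD600 growth recovery of NS1-expressing budding yeast. Cells grown overnight at 30C in -URA glucose medium, washed, resuspended and diluted 1:100 in 2% galactose assay medium, pH 6.0. Same strain lacking NS1 served as positive control.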
* marks the source's active call; other numbers are inactive results; ? = inconclusive; · = no result shown; + = active, no number; [ ] = remark or other dose. Sampled rows, rich in hits. Any-hit rate of the full collection: about 21%. Unless noted, calls follow the shape of the dose curve; as a rule, active = well fitted inhibition curve with a large enough effect; inconclusive = small, poorly fitted or top-dose-only effect, or another doubt; inactive = no such curve, though single readings can be large or run the other way.

SMILES	Pf growth 96h	Shiga inhibitor	Cycloheximide cs	Pf growth 48h	NS1 inh
c1cn2cc(CSC3CCCCC3)nc2s1	·	95*	42*	141%	-89%
COc1ccc(Cl)cc1NC(=O)CN1CCN(S(=O)(=O)c2ccc(F)cc2)CC1	-9%	-5	-1	3.7µM*	3%
Cc1ccc(CNC(=O)CSCc2ccc(F)cc2)cc1	9%	18	7	0%	·
Cc1cc(C)n(CCCNC(=O)c2cc(COc3ccc(C)c(C)c3)on2)n1	25%	-24	4	-17%	-10%
CCOC(=O)N1CCN(C(=O)CNC2CCCCCCC2)CC1	16%	-9	-1	-20%	·
Cc1noc(C)c1CSCC(=O)Nc1nc2ccc(S(C)(=O)=O)cc2s1	?	·	·	-30%	·
c1ccc(OCc2nc(-c3ccncc3)no2)cc1	12µM*	110*	50*	70%	0%
O=C(Nc1ccc2c(c1)OCO2)C1CC1	82%	·	·	104%	·
N#Cc1c(N)nc(N2CCCC2)c(C#N)c1-c1ccc(Cl)cc1	218%	-6	-1	-23%	-3%
CCCCOc1cccc(/C=C(\C#N)C(=O)NC2CC2)c1	83%	5	8	0%	-54%
C1CCC(CNc2c3c(nc4nnnn24)CCCC3)CC1	13µM*	1	-4	?	4%
CC(C)CN1C2CCCC1CC(NC(=S)NCc1ccco1)C2 (centres undefined)	-29%	-5	-2	-25%	·
O=C(Nc1cc([N+](=O)[O-])ccc1Cl)c1cccnc1	?	·	-3	33%	-8%
O=C(C1CCCN(S(=O)(=O)c2cc(Cl)ccc2Cl)C1)N1CCCC1 (centres undefined)	?	-6	-1	-26%	0%
COc1ccc(NC(=O)Cc2nnc(SCC(=O)NC3CCCCC3)n2C)cc1	-2%	-4	-4	14%	10%
Cc1ccc(C(=O)Nc2ccc(S(=O)(=O)Nc3cnc4ccccc4n3)cc2)cc1	48%	72	20*	51%	3%
CC(CNC(=O)CCS(=O)(=O)c1ccc2c(c1)oc(=O)n2C)c1ccccc1 (centres undefined)	9.3µM*	14	1	?	-1%
COC(=O)c1cn(Cc2cc(OC)ccc2OC)cc(F)c1=O	6%	-2	-3	35%	-4%
O=C(Nc1ccc(N2CCN(C(=O)c3cccs3)CC2)c(Cl)c1)c1cccnc1	155%	20	1	?	·
COc1cccc(CN(C)C(=O)c2ccccc2Sc2ccccc2C#N)c1OC	-4%	-9	2	46%	6%
CCN(/N=C/c1ccc(Cl)cc1)c1cc(=O)n(C)c(=O)[nH]1	?	+	34*	1%	1%
COc1ccc(N2CCN(C(=O)C3CCN(S(=O)(=O)c4ccc5c(c4)oc(=O)n5C)CC3)CC2)cc1	26%	9	5	?	-3%
COc1ccc(C(=O)NC(Nc2ccccc2)C(Cl)(Cl)Cl)cc1 (centres undefined)	-1%	-10	1	?	-7%
Cc1ccccc1-c1nc(P(=O)(c2ccccc2)c2ccccc2)c(N2CCOCC2)o1	?	-9	-1	15µM*	5%
NC(=O)C1CCN(C(=O)COc2ccc(Nc3ccccc3)cc2)CC1	-16%	26	0	-5%	-3%
SMILES	Pf growth 96h	Shiga inhibitor	Cycloheximide cs	Pf growth 48h	NS1 inh
CN(C)c1cccc(C(=O)NCc2ccccc2Cl)c1	7%	45	19*	24%	2%
COc1cc(-c2c(C#N)c(N)nc3c2c(C)nn3-c2ccc(C)c(C)c2)cc(OC)c1OC	-22%[5.75 µM]	12	10	4.7µM*	?
O=C(Nc1ccccc1N1CCOCC1)c1cccc(F)c1	?	-4	-1	-11%	·
COc1ccc(C)cc1NC(=O)CN1CCN(S(=O)(=O)c2ccc(Cl)cc2)CC1	?	-8	-1	12µM*	-36%
CCN(/N=C/C=C/c1ccccc1)c1cc(=O)n(C)c(=O)[nH]1	7.4µM*	13	0	?	3%
COc1ccc(C(c2nnnn2Cc2cccs2)N2CCN(c3ccccc3F)CC2)cc1 (centres undefined)	?	-4	-4	·	-4%
Cc1cc(C=C2C(=O)CCCC2=O)c(C)n1-c1ccccc1	-58%	10	16*	-9%	11%
CC1CCN(CCCCOc2ccc(C(=O)c3ccccc3)cc2)CC1	?	-5	1	·	0%
O=C(N/N=C/c1ccc(N2CCOCC2)cc1)c1ccc(O)cc1	-5%	73*	37*	32%	7%
Cc1ccc(C(=O)NCCc2cccc(Cl)c2)cc1[N+](=O)[O-]	?	+	38*	52%	-28%
COc1cccc(C(C(=O)NC2CCCCC2)N(C(=O)c2ccco2)c2ccc(-n3cnnn3)c(C)c2)c1 (centres undefined)	-10%	1	-1	15µM*	-6%
O=C(CCCN1C(=O)c2ccccc2C1=O)Nc1nc2ccccc2[nH]1	0%	-2	-3	-2%	12%
CC(C)(C)c1nn(-c2ccccc2)c2[nH]c(=O)c(CNCc3ccc4c(c3)OCO4)cc12	0.33µM*	-2	5	·	-10%
CCOc1ccc(N=Nc2c(N)[nH][nH]c2=O)cc1	105%	68*	78*	248%	19%
CC(=O)c1ccc(OCc2cc(C(=O)NC(C)c3cnn(C)c3)no2)cc1 (centres undefined)	-27%	94*	37*	-28%	-10%
CCN(CC)S(=O)(=O)c1ccc2c(c1)nc(-c1ccccn1)n2C	66%	83*	23*	87%	-4%
COc1ccc(Br)cc1CN(C)CC(=O)Nc1c(Cl)ccc(C)c1Cl	-17%	3	-3	2%	-1%
Cc1ccc(NC(=O)N2CCCC2C(=O)NCCc2ccccc2)cc1 (centres undefined)	?	2	-4	5%	-1%
O=C(COC(=O)c1cc(Br)ccc1O)Nc1cc(S(=O)(=O)N2CCCC2)ccc1Cl	-4%	-15	-3	-15%	·
Cc1ccc(NC(=O)CC2COc3ccccc3O2)cc1 (centres undefined)	353%	54*	31*	51%	-30%
COc1ccc(/C=C/C(=O)Oc2ccc(C)c(C)c2)cc1OC	-3%	44	16	?	·
COc1ccc(C(=O)n2cnc3ccccc32)cc1[N+](=O)[O-]	?	-17	-2	34%	11%
Brc1ccc(-c2ccccc2)cc1	?	·	·	39%	·
